This test has as its system Vero E6 infected with SARS-CoV-2. Nature of the test: inhibition of SARS-CoV-2 cytopathic effect; higher = more antiviral protection, active = above 15. The settings on record: 48 h. (In general: Cytopathic effects are the visible damage that an infection or toxin causes in cultured cells.)

SMILES strings stand for the structures. Unmarked numbers belong to inactive results.

As for `CCCN1CCC[C@@H]2Cc3n[nH]cc3C[C@H]21` [quinpirol-(-)], the “inhibition of SARS-CoV-2 cytopathic effect” value (shortened to “inhibition”) was -2.17% (1 nM); 2.95% (8.33 nM); 0.48% (100 nM); -2.24% (833.33 nM); -0.87% (10000 nM).

As to `CNCCCC1(c2ccccc2)OC(C)(C)c2ccccc21` (stereo not given) [talopram], the “inhibition” value is -0.51% (1 nM); -1.8% (8.33 nM); 0.91% (100 nM); -2.03% (833.33 nM); -3.52% (10000 nM).

As to `O=C(O)COc1nn(Cc2ccccc2)c2ccccc12` [bendazac], the “inhibition” value is -1.4% (1 nM); 2.21% (8.33 nM); 0.57% (100 nM); -1.97% (833.33 nM); -2.52% (10000 nM).

`O=C(O)c1cc2occc2[nH]1`: the “inhibition” value is -2.55% (1 nM); -2.94% (8.33 nM); -2.08% (100 nM); -2.97% (833.33 nM); -2.87% (10000 nM).

As for `CC(=O)OCC1=C(C(=O)O)N2C(=O)[C@@H](NC(=O)CCCC(N)C(=O)O)C2SC1` (stereo not given in full) [cephalosporin-c-zn], the “inhibition” value (1 nM) is -4.01%; the “inhibition” value (8.33 nM) was -0.13%; the “inhibition” value (100 nM) is -2.05%; the “inhibition” value (833.33 nM) is 3.87%; the “inhibition” value (10000 nM) was 1.87%.

On to `COc1cc2c(N3CCN(C(=O)Nc4ccc(OC(C)C)cc4)CC3)ncnc2cc1OCCCN1CCCCC1` [tandutinib], for which the “inhibition” value runs as follows: (1 nM) -3.74%; (8.33 nM) -4.22%; (100 nM) -2.54%; (833.33 nM) 0.88%; (10000 nM) 0.92%.

Consider `O=[N+]([O-])c1cc(Cl)ccc1S(=O)(=O)N1CCN(Cc2ccccc2)CC1`, for which the “inhibition” value is 2.15% (1 nM); 2.13% (8.33 nM); -0.96% (100 nM); 3.68% (833.33 nM); -1.65% (10000 nM).

As to `Oc1cc(CNC(=S)/C=C/c2cc(O)c(O)c(Br)c2)cc(O)c1O`, the “inhibition” value is 0.9% (1 nM); 0.99% (8.33 nM); 2.87% (100 nM); 5.44% (833.33 nM); 19.8% (active) (10000 nM).

With `O=Nc1ccc(O)c2ncccc12`, the “inhibition” value (1 nM) was 3.04%; the “inhibition” value (8.33 nM) was -4.1%; the “inhibition” value (100 nM) is 1.42%; the “inhibition” value (833.33 nM) was 13.5%; the “inhibition” value (10000 nM) was 19.6% (active).

As to `CN(C)C(=S)SC(=S)N(C)C` [tetramethylthiuram-monosulfide], the “inhibition” value (1 nM) was -5.07%; the “inhibition” value (8.33 nM) is -6.29%; the “inhibition” value (100 nM) is -7.33%; the “inhibition” value (833.33 nM) is 11.9%; the “inhibition” value (10000 nM) was 10%.

In the case of `CNC(=O)c1cccc(NC(=O)N2CCC(Oc3ccccc3Cl)CC2)c1`, the “inhibition” value reads like this: (1 nM) 0.48%; (8.33 nM) -3.23%; (100 nM) -1.17%; (833.33 nM) -2.36%; (10000 nM) -3.23%.

In the case of `CCCCCCN(CCCCCC)C(=O)Cc1c(-c2ccc(Cl)cc2)[nH]c2ccc(Cl)cc12`, the “inhibition” value was 1.54% (1 nM); 2.57% (8.33 nM); -1.81% (100 nM); -0.56% (833.33 nM); -0.57% (10000 nM).

Turning to `C[n+]1c2cc(N)ccc2cc2ccc(N)cc21.Nc1ccc2cc3ccc(N)cc3nc2c1` [acriflavine], the “inhibition” value is 2.32% (1 nM); 1.62% (8.33 nM); 1.04% (100 nM); -1.18% (833.33 nM); -12.9% (10000 nM).

Consider `COCCN1CCN(Cc2ccc(-c3n[nH]c4c3C(=O)c3c(NC(=O)NN5CCOCC5)cccc3-4)cc2)CC1`, for which the “inhibition” value by setting is: (1 nM) 0.81%; (8.33 nM) -16.4%; (100 nM) 0.61%; (833.33 nM) 2.47%; (10000 nM) 9%.

In the case of `COc1c(Nc2ccc(S(C)(=O)=O)nc2C)ncnc1OC1CCN(C(=O)OC(C)C)CC1`, the “inhibition” value (1 nM) is -1.98%; the “inhibition” value (8.33 nM) was 0.8%; the “inhibition” value (100 nM) is 0.06%; the “inhibition” value (833.33 nM) is -1.17%; the “inhibition” value (10000 nM) is -1.76%.

In the case of `N#Cc1ccccc1OCC(O)CNCCNC(=O)Nc1ccccc1` (stereo not given), the “inhibition” value is 0.6% (1 nM); 0.87% (8.33 nM); -0.54% (100 nM); 0.35% (833.33 nM); -2.72% (10000 nM).

As for `O=C(OCCN1CCCCC1)c1c[nH]c2ccccc12`, the “inhibition” value (1 nM) is 0.38%; the “inhibition” value (8.33 nM) was 2.59%; the “inhibition” value (100 nM) was 1.63%; the “inhibition” value (833.33 nM) was -1.42%; the “inhibition” value (10000 nM) is -6.53%.

As to `CC(=O)O[C@H]1Cc2ccccc2N(C(N)=O)c2ccccc21` [eslicarbazepine-acetate], the “inhibition” value was 3.04% (1 nM); -0.54% (8.33 nM); 1.48% (100 nM); 0.03% (833.33 nM); 1.45% (10000 nM).

On to `COc1ccc(S(=O)(=O)Nc2cccnc2Nc2ccc(O)cc2)cc1`, for which the “inhibition” value reads like this: (1 nM) 1.18%; (8.33 nM) 4.25%; (100 nM) 1.28%; (833.33 nM) 0.22%; (10000 nM) 1.62%.

Consider `O=C(O)Cc1ccc(OCc2ccccc2)c(Cl)c1` [benzofenac], for which the “inhibition” value by setting is: (1 nM) -0.05%; (8.33 nM) 4.15%; (100 nM) 1.74%; (833.33 nM) 1.88%; (10000 nM) 0.27%.

Turning to `FC(F)(F)c1cccc(C2=CCN(CCc3ccc4ccccc4c3)CC2)c1` [xaliproden], the “inhibition” value is -0.86% (1 nM); -1.4% (8.33 nM); 1.4% (100 nM); 0.49% (833.33 nM); 0.49% (10000 nM).

For `CCCSc1ccc2[nH]c(NC(=O)OC)nc2c1` [albendazole], the “inhibition” value was 3.38% (1 nM); -0.38% (8.33 nM); -0.24% (100 nM); -0.32% (833.33 nM); 2.97% (10000 nM).

For the compound `C[C@H](NC(=O)Cc1cc(F)cc(F)c1)C(=O)N[C@@H]1C(=O)N(C)c2ccccc2-c2ccccc21`, the “inhibition” value by setting is: (1 nM) -2.68%; (8.33 nM) -3.21%; (100 nM) -6.27%; (833.33 nM) -7.86%; (10000 nM) -8.97%.
